Laboratory results as given in the supplement of paper PMC3334620.
In all, about 33,000 sequences were measured (“E-score (-0.5 to 0.5)”: median about -0.012, highest 2% from about 0.27 on). Shown is part of a subset that was picked to be rich in the highest values.

molecular target: T1, Vhr1 (UniProt P40522); experiment: PBM E-score (8-mer binding enrichment) (E-score (-0.5 to 0.5)); higher = stronger / more preferred TF binding; conditions: protein concentration: 200 nM; construct: GST-full length
T1 sequence: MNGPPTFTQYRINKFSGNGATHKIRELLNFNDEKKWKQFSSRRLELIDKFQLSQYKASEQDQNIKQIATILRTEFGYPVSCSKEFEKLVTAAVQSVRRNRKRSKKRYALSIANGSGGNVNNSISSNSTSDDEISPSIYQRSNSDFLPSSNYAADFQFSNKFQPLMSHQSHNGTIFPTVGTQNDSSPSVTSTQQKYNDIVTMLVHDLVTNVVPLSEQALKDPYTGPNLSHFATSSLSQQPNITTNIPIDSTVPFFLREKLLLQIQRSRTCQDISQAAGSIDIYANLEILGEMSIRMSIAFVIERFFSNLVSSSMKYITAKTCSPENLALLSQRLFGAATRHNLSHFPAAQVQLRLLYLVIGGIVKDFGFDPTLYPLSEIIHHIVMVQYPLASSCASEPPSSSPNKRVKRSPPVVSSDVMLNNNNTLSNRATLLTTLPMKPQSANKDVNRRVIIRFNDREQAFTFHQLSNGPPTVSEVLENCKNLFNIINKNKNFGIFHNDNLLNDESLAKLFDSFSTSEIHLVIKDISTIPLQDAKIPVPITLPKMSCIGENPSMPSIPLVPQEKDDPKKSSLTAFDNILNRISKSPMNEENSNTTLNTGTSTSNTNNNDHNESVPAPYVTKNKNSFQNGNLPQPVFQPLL
How it was run: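 For each ungapped eight-base word taken together with its reverse complement, the Universal PBM Analysis Suite assigned an E-score. Binding data came from GST-tagged yeast transcription factors, applied at about 100-200 nM, on universal all-10-mer Agilent arrays made double-stranded by primer extension. Fluorescent anti-GST marked bound protein, and scans were normalised with masliner.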

| Sequence | PBM E-score |
| --- | --- |
| ATATTTAG | -0.00388 |
| CTCATATC | 0.203 |
| ACTGAGTG | 0.0665 |
| CGTGAGTA | 0.21 |
| ACAGCCTA | 0.0389 |
| CTGAATCC | 0.224 |
| CAAGATAA | 0.0275 |
| ACTATATC | 0.198 |
| CTCACCTA | 0.103 |
| CCTATCAA | -0.182 |
| AAGAGTCT | 0.00073 |
| AACTACTA | 0.078 |
| ACCCAGGC | 0.302 |
| ATCCTACC | 0.0595 |
| CCGAGTCG | 0.336 |
| CACTCACC | 0.206 |
| AAAGAGTC | 0.0469 |
| CAGAATGA | 0.0955 |
| AGGACTAA | 0.054 |
| CATCTGGA | 0.0944 |
| AGCTTGTA | -0.0135 |
| GTGGTAAC | -0.0602 |
| ATGCATGC | -0.0419 |
| GCTTAGGA | -0.0935 |
| GGGACTCA | 0.261 |

| Sequence | PBM E-score |
| --- | --- |
| CACCTACC | -0.125 |
| GTCATGAA | 0.257 |
| ACTCATTG | 0.196 |
| TATCAACA | 0.172 |
| AATGATAA | 0.106 |
| GGTCGCGA | 0.194 |
| GGCCAGAA | -0.00605 |
| GCAGCTAA | -0.106 |
| CTGGAATC | 0.104 |
| GCTACTCC | -0.145 |
| CATATCAA | 0.278 |
| GTTAGTCA | 0.43 |
| AGAGCGAC | 0.0123 |
| AGTCATCA | 0.439 |
| CGCGTACG | 0.0931 |
| CCGACTCA | 0.417 |
| GGAGATCC | -0.0359 |
| ATTCAGCG | -0.0101 |
| AGGACGCG | -0.226 |
| CCAGAGCG | -0.145 |
| CATACTCC | 0.125 |
| CATTCACC | 0.0887 |
| ATAGCATG | -0.034 |
| ACCATGGG | 0.108 |
| GATTCGCC | 0.105 |

| Sequence | PBM E-score |
| --- | --- |
| ACGAAGCA | 0.00046 |
| AAGCTCCA | 0.111 |
| CACTCGTA | -0.0431 |
| GATCCCTA | -0.0993 |
| CGGTTCAA | 0.0706 |
| ATTAGTGG | 0.141 |
| ATGGCTCG | 0.231 |
| GGGACTGA | -0.174 |
| ACGGACTC | -0.0189 |
| CACTTGAA | -0.042 |
| GAGGCAAC | -0.172 |
| TACTCGGA | 0.126 |
| ACTCACTC | 0.254 |
| GCGGGCTA | -0.119 |
| AACTATTG | 0.13 |
| ACATAGTC | 0.272 |
| ATTTTGCC | -0.15 |
| ACTCACGG | 0.352 |
| ACGTGACA | -0.197 |
| GCGACTCA | 0.477 |
| CCAATCAG | -0.0885 |
| GGATCAAC | -0.0769 |
| ATCAGCTA | 0.0387 |
| GATTCCGC | 0.216 |
| GCAGCCCA | 0.0376 |

| Sequence | PBM E-score |
| --- | --- |
| TAGTAATA | 0.191 |
| GATCAGTA | 0.121 |
| CAGTCATG | 0.406 |
| ACATGAGA | 0.273 |
| GAGTGCCC | -0.0963 |
| CGACTCAG | 0.428 |
| TATATTCA | 0.0779 |
| GAGTTAGA | -0.0441 |
| AGACTCAA | 0.214 |
| CAAAATCC | 0.096 |
| CCGGACTC | 0.303 |
| AAGTCGTA | -0.0973 |
| CGTACTCA | 0.283 |
| CGTACCCA | 0.16 |
| ATGATATC | 0.0491 |
| TGACTACA | 0.359 |
| AGCGCAAT | -0.0761 |
| GCAATCAC | 0.159 |
| AGATGGGC | -0.0228 |
| CTCTTCAG | -0.0887 |
| ACCGATTC | -0.0343 |
| GCTCATCA | 0.109 |
| GAAAGTCC | -0.317 |
| ATGGGCTG | 0.198 |
| ACCGCGGG | 0.312 |

| Sequence | PBM E-score |
| --- | --- |
| AAGGGCTC | -0.218 |
| ATTAGTTG | 0.0201 |
| CGAGTCGC | 0.34 |
| AGAGCACG | 0.00968 |
| GGCAAGAC | -0.138 |
| CATGCTGA | 0.275 |
| CGAGTCAC | 0.467 |
| AACGACTT | -0.216 |
| ATTCTATC | -0.154 |
| AGGAGTCA | 0.479 |
| GACTCGGA | 0.278 |
| ATTCACCG | 0.159 |
| AGCCGCGG | 0.178 |
| AATGATCA | 0.0798 |
| GACGAGAC | -0.0155 |
| GCAATGAC | 0.103 |
| ATAGGGTC | 0.197 |
| ACTCGCGC | 0.273 |
| GGACTACA | 0.146 |
| ACAGGGTC | 0.133 |
| GACCCATA | 0.251 |
| AAAGTCAC | 0.246 |
| ATTACTCG | 0.198 |
| ATTCACTG | -0.0337 |
| ACACACTG | 0.163 |

| Sequence | PBM E-score |
| --- | --- |
| CATACTAG | 0.238 |
| CGGTCATA | -0.0676 |
| GTGACTGA | 0.384 |
| CTTGAGTC | 0.333 |
| CTTGATTA | 0.0605 |
| AATAGTCT | -0.0519 |
| GTGTGAGA | 0.0943 |
| CCCCTCCC | 0.171 |
| CCTCATTC | -0.0181 |
| AGTGCGCA | 0.112 |
| CGTCATGC | 0.0219 |
| CTATCGGA | -0.237 |
| ACTCACCC | 0.391 |
| AGAAGATA | -0.193 |
| ATGACTGC | 0.41 |
| GGTCTGAC | 0.226 |
| ACTGCCCC | -0.0425 |
| CTGGTATC | 0.0298 |
| CACTCCTC | 0.183 |
| GTAGCATA | 0.079 |
| CCTTCTGA | -0.149 |
| ACAGCACG | 0.118 |
| TGACTAAA | 0.326 |
| AGCCATGC | 0.128 |
| ATTGTTCC | 0.127 |

| Sequence | PBM E-score |
| --- | --- |
| CAGTCGTA | 0.132 |
| GAATTAGA | -0.172 |
| AGCCATGA | 0.228 |
| GGATCCGA | -0.0296 |
| GAATTTCC | -0.0327 |
| GCCGCCAC | -0.0771 |
| AACTCCTC | -0.268 |
| ACCCATAC | 0.222 |
| CTGGAGTA | -0.0097 |
| ATTAGTCG | 0.279 |
| AGTCAGTG | 0.375 |
| GACGACTA | 0.162 |
| ACAGCTGG | -0.119 |
| GTACCCGA | -0.161 |
| TAAAGGCA | -0.226 |
| AGAGTACT | 0.0467 |
| CCATAGTC | 0.225 |
| ATGAGTGG | 0.162 |
| ACCTTCTG | 0.167 |
| CGCGAGTC | 0.355 |
| AAGACCGG | -0.166 |
| AGGAGGGG | 0.284 |
| AGCCAGTA | 0.133 |
| TATCATGA | 0.189 |
| AACCCACG | 0.0933 |

| Sequence | PBM E-score |
| --- | --- |
| ATCATGCA | 0.192 |
| CAAAAGGA | -0.2 |
| AGTCAACA | 0.19 |
| CGGGAGAC | -0.0366 |
| CAGTCGCA | 0.0715 |
| GTTAGTTA | 0.137 |
| AACCCATA | 0.271 |
| CACGAATC | 0.288 |
| ATGTGTCA | 0.143 |
| AGGAGTCC | 0.165 |
| ACAGGGAC | -0.138 |
| ACCATGTC | 0.144 |
| AAGAGTCC | -0.149 |
| AATTAGTA | 0.146 |
| CTCTCATC | -0.131 |
| CATTCGCC | 0.00808 |
| GCAGAACA | 0.091 |
| GCAATGGA | -0.128 |
| ACTCATGC | 0.322 |
| TATAGTAA | 0.15 |
| ACATGAGC | 0.0844 |
| ATGCCTGA | 0.0818 |
| CCATGAGA | 0.191 |
| AGAGTCAT | 0.45 |
| AGAGTCGC | 0.338 |

| Sequence | PBM E-score |
| --- | --- |
| CAAGTGAC | -0.00136 |
| CAGTCACC | 0.307 |
| GAGCGAAA | 0.0518 |
| ATGGAATA | 0.117 |
| CCAAGTCG | 0.00863 |
| ATCACTCA | 0.234 |
| CGCACACA | 0.134 |
| ACCTTGAT | 0.0042 |
| CGAGTCCA | -0.0942 |
| CGCAGTCA | 0.363 |
| ACCCAGCT | 0.0775 |
| GCCTCAAA | -0.0409 |
| AACCCACA | 0.168 |
| CCCGCTAG | -0.249 |
| CAGCAGCG | -0.0154 |
| ATGAATCA | 0.423 |
| CATGGCTC | 0.28 |
| ACAATATG | 0.325 |
| CACCCGCC | 0.329 |
| CACTACCA | 0.208 |
